This note sets out measurements from PubChem BioAssay (EPA / NIEHS).

Some compounds were tested as several samples or in several runs, with calls that do not always agree. Activity calls are given as the source filed them. The calls were made as follows: active = hit-call score of the fitted dose curve at least 0.9, where 1 is the maximum; inactive = score below 0.9.

Read-out in the assay: Monocyte Chemoattractant Protein-1 (MCP1), CCL2 (gene 6347)
The experiment in a line: BSK_IMphg_MCP1: BioMAP Diversity Plus: IMphg Assay for Monocyte Chemoattractant Protein-1 (MCP1) Biomarker Activity (AID 2284253). Particulars: primary human endothelial cells with macrophages. Here is the method:
BSK_IMphg is a cell-based, multiplexed-readout assay that uses venular endothelial cells and macrophages, a human vascular primary cell, with measurements taken at 24 hours after chemical dosing in a microplate: 96-well plate.BSK_IMphg_MCP1 is an assay component measured in the BSK_IMphg assay. It measures MCP-1 antibody related to regulation of gene expression using ELISA technology.Data from the assay component BSK_IMphg_MCP1 was analyzed at the endpoint, BSK_IMphg_MCP1, in the positive analysis fitting direction relative to DMSO as the negative control and baseline of activity. Using a type of binding reporter, gain or loss-of-signal activity can be used to understand protein changes. To generalize the intended target to other relatable targets, this assay endpoint is annotated to the 'cytokine' intended target family, where the subfamily is 'chemotactic factor'.
The levels of cell surface (or secreted, indicated by the prefix "s") biomarker endpoints were measured by ELISA. Overt cytotoxicity to cells in confluent adherent cultures (all systems other than the BT system) was assessed by measuring total protein levels using sulforhodamine B (SRB) staining in parallel cultures at the time of biomarker measurements, indicated as SRB endpoints. For proliferation assays for adherent cell types, individual cell types are cultured at sub-confluence and relative cell numbers quantified by SRB staining at time points optimized for each system (48 h: 3C and CASM3C systems; 72 h: BT and HDF3CGF systems; 96 h: SAg system). SRB was performed by staining cells with 0.1% SRB after fixation with 10% TCA and reading wells at 560 nm.Viability and proliferation of PBMC (T cells) was quantified by Alamar Blue reduction for the SAg and BT systems. For PBMC viability (referred to as PBMC Cytotoxicity within the assay endpoint names), cells were plated (75,000/well in a 96-well plate) and then chemical samples added for 1 h before addition of activators, SEB and TSST-1 (20 ng/mL final concentration each). Cells were incubated for 90 h. Then, Alamar Blue (20 uL/well) (Invitrogen, Cat DAL1100) was added for 6 h, and the plates were read with a fluorescence microplate reader at 546/580 nm (excitation/emission). For PBMC proliferation, cells were plated and activated as above but incubated for only 16 h prior to addition of Alamar Blue. Plates were read after 6 h.
Regarding `FC(F)(F)C(F)(C(F)(F)F)C(F)(F)C(F)(F)CC1CO1` (stereo unspecified), the outcome was inactive.
With `O=C(O)C(F)(F)OC(F)(F)C(F)(F)OC(F)(F)F`, the result was inactive.
As to `O=C(O)C=CC(F)(C(F)(F)F)C(F)(F)F`, the outcome was inactive.
Turning to `NC(=O)C(F)(F)C(F)(F)F`, the outcome was inactive.
The same measure, in the same setting: with `O=S(=O)(F)C(F)(F)C(F)(F)C(F)(F)C(F)(F)C(F)(F)C(F)(F)C(F)(F)C(F)(F)F` the entry was “inactive”.
On to `OCC(F)(F)OC(F)(F)C(F)(F)OC(F)(F)C(F)(F)OC(F)(F)CO`, for which the result was inactive and the AC50 is 7.09 µM (active).
As to `OCC(F)(F)OC(F)(F)C(F)(F)OC(F)(F)C(F)(F)OC(F)(F)F`, the AC50 is 45.6 µM (active) and the result was inactive.
As for `COC(=O)C(F)(F)C(F)(F)OC(F)(C(F)(F)F)C(F)(F)OC(F)=C(F)F` (stereo unspecified), the result was inactive.
Turning to `O=C(O)C(F)(F)C(F)(F)C(=O)O`, the result was inactive.
Consider `C=CC(=O)OCC(F)(F)C(F)F`, for which the result was inactive.
For the compound `O=C(O)C(F)(OC(F)(F)C(F)(F)C(F)(F)F)C(F)(F)F` (stereo unspecified), the outcome was inactive.
Take `CC(O)C(F)(F)C(F)(F)F` (stereo unspecified): the outcome was inactive.
Take `OCC(F)(F)OC(F)(F)C(F)(F)OC(F)(F)CO`: the outcome was inactive.
On the same count and under the same terms, for `O=C(O)C(F)(F)OC(F)(F)C(F)(F)OC(F)(F)C(=O)O` the value was “inactive”.
